{
  "source": "PubChem BioAssay (NCI)",
  "note": "The panel holds about 83,000 compounds, 20% with a hit somewhere; the sample as a whole holds those more often.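 Treatment: one concentration, 48 hours, 96-well format. Scoring: percent growth, with anything below 10 considered active.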 A number with no mark means an inactive call. The source made the active and inactive calls.",
  "data": [
    {"system": "UACC-257 melanoma", "assay": "NCI-60 one-dose screen, 48 h (100 = growth as untreated, 0 = no growth, -100 = all killed)", "conditions": "10 µM", "values": [
      {"smiles": "O=C1Nc2ccc(Cl)cc2/C1=C/c1ccc(OCc2ccc(Br)cc2F)cc1", "growth": "65.2%"},
      {"smiles": "O=c1[nH]n(C(=S)N/N=C/c2ccc(F)cc2)c(=O)c2ccccc12", "growth": "95%"},
      {"smiles": "O=C1Nc2cc(Cl)ccc2/C1=C/c1ccc(OCc2ccc(Br)cc2F)cc1", "growth": "-22.6% (active)"},
      {"smiles": "CN1CCc2c(sc3ncnc(N/N=C/c4cn(-c5ccccc5)nc4-c4ccc(Br)cc4)c23)C1", "growth": "29.9%"},
      {"smiles": "COc1ccc(C=CC(=O)c2ccc(-n3c(C)nc4c(cnn4-c4ccccc4)c3=O)cc2)cc1", "growth": "74.6%"},
      {"smiles": "O=C1Nc2cc(Cl)ccc2/C1=C/c1cccc(OCc2ccc(Br)cc2F)c1", "growth": "45.9%"},
      {"smiles": "O=C1Nc2ccc(F)cc2/C1=C/c1cccc(OCc2ccccc2)c1", "growth": "26.6%"},
      {"smiles": "O=C(CSc1ccc(-c2ccc(Cl)cc2)nn1)Nc1ccc(Cl)c(C(F)(F)F)c1", "growth": "67.7%"}
    ]},
    {"system": "M14 melanoma", "assay": "NCI-60 one-dose screen, 48 h (100 = growth as untreated, 0 = no growth, -100 = all killed)", "conditions": "10 µM", "values": [
      {"smiles": "Cc1cccc2cc(-c3cc(-c4ccccc4)nc(=S)[nH]3)c(Cl)nc12", "growth": "33.3%"},
      {"smiles": "Cc1ccc(/C=C(\\C#N)n2nnc3c(F)cccc32)cc1", "growth": "36.6%"},
      {"smiles": "COc1ccc2nc(Cl)c(-c3cc(-c4ccccc4)nc(=S)[nH]3)cc2c1", "growth": "16.5%"},
      {"smiles": "Cc1ccc(C(=O)Nc2ccc(-n3c(C)nc4c(cnn4-c4ccccc4)c3=O)cc2)cc1", "growth": "73.2%"},
      {"smiles": "Cc1ccc(-c2ccc(SCC(=O)Nc3ccc(Cl)c(C(F)(F)F)c3)nn2)cc1", "growth": "2.2% (active)"},
      {"smiles": "O=C(COc1ccc(NC(=O)Nc2ccc(Cl)cc2)cc1)N=Nc1c(O)[nH]c2ccc([N+](=O)[O-])cc12", "growth": "21.2%"},
      {"smiles": "Cc1nn(-c2ccccc2)c2ncn(CC(=O)N/N=C/c3c[nH]c4ccccc34)c(=O)c12", "growth": "92.3%"},
      {"smiles": "S=c1nc(-c2ccccc2)cc(-c2cc3ccccc3nc2Cl)[nH]1", "growth": "36.7%"},
      {"smiles": "Cc1ccc(C(=O)NCCCNc2nc(Nc3ccc(N4CCN(C)CC4)cc3)nc3ccsc23)cc1", "growth": "-7.88% (active)"},
      {"smiles": "COc1ccc2nc(Cl)c(-c3cc(-c4ccccc4)nc(N)n3)cc2c1", "growth": "44.1%"},
      {"smiles": "COc1cc(Cn2c(C(F)(F)F)cc3c(Cl)ncnc32)ccn1", "growth": "-25.6% (active)"},
      {"smiles": "O=C1CCC(N2Cc3c(NCc4ccc(-c5ccccc5)cc4)cccc3C2=O)C(=O)N1", "note": "(stereo not given)", "growth": "75.4%"},
      {"smiles": "O=c1nc(-c2ccccc2)cc(-c2cc3ccccc3nc2Cl)[nH]1", "growth": "38.6%"},
      {"smiles": "Cc1nc2c(cnn2-c2ccccc2)c(=O)n1-c1ccc(NC(=O)c2ccc(F)cc2)cc1", "growth": "62.9%"},
      {"smiles": "O=C(c1ccc([N+](=O)[O-])c([N+](=O)[O-])c1O)n1[nH]c(=O)c2ccccc2c1=O", "growth": "78.6%"},
      {"smiles": "Cc1ccc(-c2cc(-c3cc4ccccc4nc3Cl)[nH]c(=S)n2)cc1", "growth": "15.9%"},
      {"smiles": "COc1ccc2nc(Cl)c(-c3cc(-c4ccccc4)nc(=O)[nH]3)cc2c1", "growth": "81.9%"},
      {"smiles": "O=C(NO)c1ccc(CNc2nc(-c3ccccc3)c3ccccc3n2)cc1", "growth": "9.54% (active)"},
      {"smiles": "Cc1ccc(NC(=O)c2ccc(-n3c(=O)[nH]c4ccccc4c3=O)cc2)cc1", "growth": "101%"},
      {"smiles": "Nc1nc(-c2ccccc2)cc(-c2cc3ccccc3nc2Cl)n1", "growth": "84.2%"},
      {"smiles": "C=C1CC[C@H](C(=C)C)[C@H]2C=C(C)C(=O)C3=C(C(=O)[C@@](C)(O)C3)[C@H]12", "growth": "-30.3% (active)"},
      {"smiles": "Cc1cccc2cc(-c3cc(-c4ccccc4)nc(=O)[nH]3)c(Cl)nc12", "growth": "98.6%"},
      {"smiles": "Cc1ccc(C(C)C)cc1NC(=O)c1ccccc1O", "growth": "43.2%"},
      {"smiles": "O=C(Nc1ccccc1)Nc1nc2ccccc2s1", "growth": "78.8%"},
      {"smiles": "NC1=NC(c2ccccc2Cl)N=C(Nc2nn[nH]n2)N1", "note": "(stereo not given)", "growth": "106%"},
      {"smiles": "C=C(C)[C@@H]1CC[C@]2(C)[C@H](CC=C3[C@@H]4CC(C)(C)CC[C@]4(C(=O)N4CCOCC4)CC[C@]32C)[C@@]1(C)CCCN", "growth": "-80% (active)"},
      {"smiles": "Cc1ccc(-c2cc(-c3cc4ccccc4nc3Cl)[nH]c(=O)n2)cc1", "growth": "10.2%"},
      {"smiles": "O=C1Nc2cc(Cl)ccc2/C1=C/c1cccc(OCc2ccccc2)c1", "growth": "-18.1% (active)"},
      {"smiles": "O=C1Nc2ccc(Cl)cc2/C1=C/c1cccc(OCc2ccccc2)c1", "growth": "27%"},
      {"smiles": "O=C1Nc2ccc(Cl)cc2/C1=C/c1ccc(OCc2ccc(Br)cc2F)cc1", "growth": "46.8%"},
      {"smiles": "O=c1[nH]n(C(=S)N/N=C/c2ccc(F)cc2)c(=O)c2ccccc12", "growth": "78.1%"},
      {"smiles": "O=C1Nc2cc(Cl)ccc2/C1=C/c1ccc(OCc2ccc(Br)cc2F)cc1", "growth": "-45.1% (active)"},
      {"smiles": "CN1CCc2c(sc3ncnc(N/N=C/c4cn(-c5ccccc5)nc4-c4ccc(Br)cc4)c23)C1", "growth": "19.4%"},
      {"smiles": "COc1ccc(C=CC(=O)c2ccc(-n3c(C)nc4c(cnn4-c4ccccc4)c3=O)cc2)cc1", "growth": "53.1%"},
      {"smiles": "O=C1Nc2cc(Cl)ccc2/C1=C/c1cccc(OCc2ccc(Br)cc2F)c1", "growth": "-32.6% (active)"},
      {"smiles": "O=C1Nc2ccc(F)cc2/C1=C/c1cccc(OCc2ccccc2)c1", "growth": "17.3%"},
      {"smiles": "O=C(CSc1ccc(-c2ccc(Cl)cc2)nn1)Nc1ccc(Cl)c(C(F)(F)F)c1", "growth": "50.6%"}
    ]}
  ]
}
